Unmarked numbers belong to inactive results.

This experiment relates to Vero E6 infected with SARS-CoV-2. The experiment can be described thus: SARS-CoV-2 infection rate relative to infected DMSO; higher = more infection, active = 60 or less. The settings on record: 24 h.
For the compound `CC(CCc1ccccc1)NC(C)C(O)c1ccc(O)cc1` (stereo not given) [buphenine] (10 µM), the SARS-CoV-2 infection rate is 114%.

In the case of `Cc1ccc(/C=N/NC(=O)c2ccccc2Oc2ccccc2)o1` (10 µM), the SARS-CoV-2 infection rate is 82.5%.

Turning to `Cc1cc(-c2cc(OC(=O)c3ccccc3)ccc2Cl)cc2nnc(Nc3ccc(OCCN4CCCC4)cc3)nc12` (10 µM), the SARS-CoV-2 infection rate was 114%.

On to `O=c1c(-n2ccnn2)c[nH]n1-c1cc(N2CCOCC2)ncn1` [molidustat] (10 µM), for which the SARS-CoV-2 infection rate was 98.5%.

With `CCCC(=O)C1CCN(c2ncnc3c2CN(C(=O)c2ccc(-c4ccccc4)cc2)CC3)CC1` (10 µM), the SARS-CoV-2 infection rate was 104%.

`O=C(NCCCN1CCOCC1)c1cnn2c(-c3ccccc3)cc(-c3ccccc3)nc12` [reversan] (10 µM): the SARS-CoV-2 infection rate was 98%.

In the case of `CC1=C(CC(=O)O)c2cc(F)ccc2/C1=C\c1ccc([S+](C)[O-])cc1` (stereo not given) [sulindac] (10 µM), the SARS-CoV-2 infection rate was 104%.

With `N=C(N)N` [guanidine] (0.833333 µM), the SARS-CoV-2 infection rate was 118%.

In the case of `CC(C)c1noc(N2CCC(COc3ccc(-c4ccc(S(C)(=O)=O)cc4)nc3)CC2)n1` (10 µM), the SARS-CoV-2 infection rate was 116%.

`Cc1cnc(C(=O)O)c[n+]1[O-]` [acipimox] (10 µM): the SARS-CoV-2 infection rate is 108%.

With `NC(=O)c1ccc(I)c([N+](=O)[O-])c1` [iniparib] (10 µM), the SARS-CoV-2 infection rate is 106%.

On to `Clc1ccccc1C(c1ccccc1)(c1ccccc1)n1ccnc1` [clotrimazole] (10 µM), for which the SARS-CoV-2 infection rate is 78.5%.

In the case of `CNC(=O)c1cc(COc2nnc(Nc3ccc(Cl)cc3)c3ccoc23)ccn1` [telatinib] (10 µM), the SARS-CoV-2 infection rate is 107%.

`O=C(COP(=O)(O)O)[C@@H](O)[C@H](O)[C@H](O)COP(=O)(O)O` [fosfructose] (10 µM): the SARS-CoV-2 infection rate was 120%.

Take `c1cc(Nc2cc(C3CC3)n[nH]2)nc(Nc2ccc3[nH]cnc3c2)n1` (0.833333 µM): the SARS-CoV-2 infection rate is 110%.

With `CCOC(=O)c1ccc(OCCC2CCN(c3ccc(C)nn3)CC2)cc1` [pirodavir] (10 µM), the SARS-CoV-2 infection rate is 104%.

For the compound `COc1ccc2c(c1)C(C(=O)N(Cc1ccc(N(C)C)cc1)c1ccc(C(C)C)cc1)CCC2` (stereo not given) (10 µM), the SARS-CoV-2 infection rate is 85.5%.

`COc1ccc(C(=O)NCc2ccc(OCCN(C)C)cc2)cc1OC` [itopride] (10 µM): the SARS-CoV-2 infection rate is 90.5%.

For `CS(=O)(=O)c1cc(F)cc2c3c(n(Cc4ccc(Cl)cc4)c12)[C@@H](CC(=O)O)CC3` [laropiprant] (10 µM), the SARS-CoV-2 infection rate is 106%.

Consider `COc1cc2c(cc1Cc1cccc(Cl)c1F)c(=O)c(C(=O)O)cn2[C@H](CO)C(C)C` [elvitegravir] (10 µM), for which the SARS-CoV-2 infection rate was 107%.

On to `NC(=O)c1ccc2[nH]ccc2c1` (10 µM), for which the SARS-CoV-2 infection rate was 87.5%.

As for `OCCCNc1ccccc1` [3-anilinopropan-1-ol] (10 µM), the SARS-CoV-2 infection rate was 110%.

`CC(C)OC(=O)[C@H](C)N[P@](=O)(CO[C@H](C)Cn1cnc2c(N)ncnc21)Oc1ccccc1` [tenofovir-alafenamide] (10 µM): the SARS-CoV-2 infection rate was 106%.

With `C=CC(=O)Nc1cc(Nc2nccc(-c3cn(C)c4ccccc34)n2)c(OC)cc1N(C)CCN(C)C` [osimertinib] (10 µM), the SARS-CoV-2 infection rate is 110%.

Turning to `Nc1ccc(S(=O)(=O)Nc2cnc3ccccc3n2)cc1` [sulfaquinoxaline] (10 µM), the SARS-CoV-2 infection rate is 104%.

Turning to `Cc1ccc(Nc2c(F)cccc2Cl)c(CC(=O)O)c1` [lumiracoxib] (10 µM), the SARS-CoV-2 infection rate was 109%.

With `FC(F)OC(F)(F)C(F)Cl` (stereo not given) [enflurane] (10 µM), the SARS-CoV-2 infection rate is 98.5%.

In the case of `Cn1ccnc1S` [methimazole] (10 µM), the SARS-CoV-2 infection rate was 108%.

For `C=C[C@@H]1C[C@]1(NC(=O)[C@@H]1C[C@@H](Oc2ncc(OC)c3ccc(Cl)cc23)CN1C(=O)[C@@H](NC(=O)OC(C)(C)C)C(C)(C)C)C(=O)NS(=O)(=O)C1CC1` [asunaprevir] (10 µM), the SARS-CoV-2 infection rate was 85%.

As to `Cn1cc(C(=O)OCC2CCN(CCNS(C)(=O)=O)CC2)c2ccccc21` (10 µM), the SARS-CoV-2 infection rate was 96%.

For `O[C@H]1CC[C@H](Nc2nc(-c3ccccc3)nc3[nH]ccc23)CC1` (10 µM), the SARS-CoV-2 infection rate is 93%.

For the compound `COc1ccsc1CNCC[C@@]1(c2ccccn2)CCOC2(CCCC2)C1` (10 µM), the SARS-CoV-2 infection rate is 103%.

`CO[C@H]1/C=C\C=C(/C)C(=O)NC2=CC(=O)C(NCCN(C)C)=C(C[C@@H](C)C[C@H](OC)[C@H](O)[C@@H](C)/C=C(\C)[C@@H]1OC(N)=O)C2=O` [alvespimycin] (10 µM): the SARS-CoV-2 infection rate was 91%.

Consider `O=c1ccc2ccc(O)c(O)c2o1` [daphnetin] (10 µM), for which the SARS-CoV-2 infection rate was 110%.

Consider `O=c1sn(-c2cccc3ccccc23)c(=O)n1Cc1ccccc1` [tideglusib] (10 µM), for which the SARS-CoV-2 infection rate was 108%.

In the case of `COc1cccc(NC(=O)/C=C/c2ccc(Cl)cc2)c1` (10 µM), the SARS-CoV-2 infection rate is 99.5%.

Regarding `CCN(CC)CCCCC1CCN(CC(=O)N2c3ccccc3C(=O)Nc3cccnc32)CC1` (10 µM), the SARS-CoV-2 infection rate was 108%.

Consider `O=C(O)CNC(=O)c1ccccc1I` [2-iodohippuric-acid] (10 µM), for which the SARS-CoV-2 infection rate is 110%.

Regarding `N[C@@H]1CCN(c2cccnc2)C1` (10 µM), the SARS-CoV-2 infection rate is 102%.

For `NS(=O)(=O)c1cc(C(=O)O)c(NCc2ccco2)cc1Cl` [furosemide] (10 µM), the SARS-CoV-2 infection rate was 98%.

The values above are taken from the supplement of paper PMC13380429.
